Hits are enriched below; roughly 28% of the tested compounds scored in any of these assays.
CYP2C19 inhib – blockers of cytochrome P450 2C19 activity – biochemical, luminescence, ADME assay, primary screen; CYP2C19 Supersomes, luciferin-H EGE luminescence, 30 min; inhibition, % at 5 µM; 96,000 tested, 21% active; AID 778, 2007; P33261;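 active means CYP2C19 inhibition above a set limit at 5 µM in the primary screen, cut at about 50% in these data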;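 further: plate controls were negative control wells for no effect and 2.5 mM tranylcypromine positive control for full effect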
CYP2C9 inhib – blockers of cytochrome P450 2C9 activity – biochemical, luminescence, ADME assay, primary screen; P11712; CYP2C9 Supersomes, luciferin-H conversion; inhibition, % at 5 µM; 96,000 tested, 20% active; AID 777, 2007;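 active means blocking of liver enzyme CYP2C9 beyond about 50% at 5 µM, limit read from the data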
Mac1 fbg inh – inhibitors of CD11b/CD18 adhesion to fibrinogen, primary screen, K562 cells, luminescence | inhibition, % at 10 µM | AID 1497, 2009 | ATPlite luminescence; Mn2+ added to activate the integrin | 93,000 tested, 0.54% active;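 active means primary inhibition of 50% or more at 10 µM, then 40% or more on retest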
Target sequence (P05107 whole entry, looked up, other chains not shown): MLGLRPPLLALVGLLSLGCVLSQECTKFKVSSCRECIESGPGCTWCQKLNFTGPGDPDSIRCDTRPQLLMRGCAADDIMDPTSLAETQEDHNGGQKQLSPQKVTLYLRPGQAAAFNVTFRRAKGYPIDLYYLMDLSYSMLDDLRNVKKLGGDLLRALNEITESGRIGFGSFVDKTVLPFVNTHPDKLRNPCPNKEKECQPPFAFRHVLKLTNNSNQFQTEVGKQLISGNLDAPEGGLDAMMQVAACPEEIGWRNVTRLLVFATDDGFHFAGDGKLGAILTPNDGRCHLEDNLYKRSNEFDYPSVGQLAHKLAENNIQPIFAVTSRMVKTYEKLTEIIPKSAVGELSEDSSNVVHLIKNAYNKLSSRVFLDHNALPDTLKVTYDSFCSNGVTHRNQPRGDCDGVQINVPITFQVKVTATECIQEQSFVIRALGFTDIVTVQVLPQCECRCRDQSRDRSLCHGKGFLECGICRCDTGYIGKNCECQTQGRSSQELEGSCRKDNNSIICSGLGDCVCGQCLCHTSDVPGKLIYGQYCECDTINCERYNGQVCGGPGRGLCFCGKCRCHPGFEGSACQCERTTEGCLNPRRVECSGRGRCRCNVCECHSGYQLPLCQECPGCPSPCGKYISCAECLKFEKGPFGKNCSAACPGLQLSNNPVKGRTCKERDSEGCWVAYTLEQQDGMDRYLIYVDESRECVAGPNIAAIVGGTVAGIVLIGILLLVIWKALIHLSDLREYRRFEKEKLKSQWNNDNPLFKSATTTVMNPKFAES
Mac1 fbg enh – enhancers of CD11b/CD18 adhesion to fibrinogen, primary screen, K562 cells, luminescence; Integrin beta-2 (Homo sapiens) + Integrin alpha-M (Homo sapiens), P05107+P11215; ATPlite luminescence; activation, % at 10 µM; 93,000 tested, 0.07% active; AID 1499, 2009;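 active means 10 µM primary screen giving 50% or more activity, confirmed by 40% or more on retest at that dose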
CYP2C19 act – human CYP2C19 activators, primary screen, biochemical, luminescence | Cytochrome P450 2C19 (Homo sapiens), P33261 | recombinant CYP2C19, luciferin-H EGE luminescence; stronger effect = higher value; 0 = fully inhibited enzyme, 1 = untreated enzyme | activation factor at 5 µM | 96,000 tested, under 10 active | AID 1025, 2008;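 active means activation factor of at least 2 at 5 µM in the primary screen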;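 further: 0 = wells with 2.5 mM tranylcypromine and 1 = vehicle-only wells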
CYP2C9 activ – human CYP2C9 activators, primary screen, biochemical, luminescence | Cytochrome P450 2C9 (Homo sapiens), P11712 | 96,000 tested, 1.4% active | activation factor at 5 µM | recombinant CYP2C9, luciferin-H conversion; stronger effect = higher value; factor 1 = untreated enzyme, 0 = blocked;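 active means activation factor of 2 or more for CYP2C9 at a 5 µM dose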;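 further: 0 = sulfaphenazole-blocked wells and 1 = vehicle-only wells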
Starred values were filed as active, the others as inactive; / = no result given.

SMILES	CYP2C19 inhib	CYP2C9 inhib	Mac1 fbg inh	Mac1 fbg enh	CYP2C19 act	CYP2C9 activ
c1cncc(-c2noc(C34CC5CC(CC(C5)C3)C4)n2)c1	83*	37	12	3	0.2	0.6
Cc1c(Cl)cccc1NC(=O)c1cc(-c2ccccc2O)n[nH]1	17	-168	-8	-4	0.8	2.7*
CCc1ccc(N/C(SCc2cccc(F)c2)=C(/C#N)C(=O)NCc2ccco2)cc1	55*	68*	/	/	0.5	0.3
O=C1C2CCCN2C(c2ccc(F)c(F)c2)N1c1cccc(Cl)c1 (stereo not drawn)	50*	41	10	2	0.5	0.6
NC(=O)c1c(-c2ccccc2)oc2ccc(O)cc12	50	-115	12	5	0.5	2.1*
Fc1ccc(OCc2nn3cnnc3s2)cc1	79*	0	-31	0	0.2	1
COc1cc2c(cc1OC)C1=C(C#N)CC/C(=N\S(=O)(=O)c3ccccc3)N1CC2	69*	87*	4	1	0.3	0.1
COc1ccc(C2CCCN2C(=O)Nc2ccc(C)c(C)c2)cc1OC (stereo not drawn)	76*	14	-4	1	0.2	0.9
COc1cc(Cn2cnnn2)ccc1O	-5	-64	/	/	1.1	1.6
O=C(NC(Cc1ccccc1)C(=O)O)/C(=C\c1ccc(F)cc1)NC(=O)c1ccccc1 (stereo not drawn)	-1	8	/	/	1	0.9
COc1ccc(S(=O)(=O)N2CCN(S(=O)(=O)c3ccc4c(c3)OCCO4)CC2)cc1C	99*	87*	17	-2	0	0.1
Cc1cc(C)n(C(=O)CNC(=O)c2cccs2)n1	18	13	-5	0	0.8	0.9
C=CCOc1c(Br)cc(CNc2ccc(NC(=O)C(C)C)c(OC)c2)cc1OC	61*	46	/	/	0.4	0.5
CCn1c(SCC(=O)Nc2ccc3c(c2)c2ccccc2n3CC)nnc1-c1ccco1	85*	28	/	/	0.2	0.7
COc1ccccc1CNC(=O)[C@@H]1CCCN1C(=O)C1CCN(S(=O)(=O)c2ccc(C)cc2)CC1	9	-37	-11	2	0.9	1.4
NC(=O)C1CCCN(C(=O)NC2CCCCC2)C1 (stereo not drawn)	-8	13	4	0	1.1	0.9
O=C1C(=C(c2ccccc2)c2ccccc2)Nc2ccccc21	64*	89*	7	-5	0.4	0.1
O=c1c2ccccc2nnn1CSc1ncnc2ccccc12	0	-1	/	/	1	1
CCOc1ccc(-c2cc(N)n(S(=O)(=O)c3ccc(OC)c(OC)c3)n2)cc1	40	34	2	0	0.6	0.7
CN(CC(=O)Nc1c(Cl)cccc1Cl)C(=O)CCCN1C(=O)c2ccccc2C1=O	30	86*	22	-7	0.7	0.1
COc1ccc(-c2nnc(SC(C)C(=O)NNC(=O)c3ccc(C)cc3)o2)cc1 (stereo not drawn)	/	/	23	2	/	/
Cc1ccc(Cn2ccc(=O)c(Cc3c(Cl)cccc3Cl)c2C)cc1	39	30	-2	3	0.6	0.7
CCc1cc(=O)oc2cc(OC(C)C(=O)O)c(Cl)cc12 (stereo not drawn)	-12	21	8	-2	1.1	0.8
Cc1ccc(S(=O)(=O)N2CCN(C(=O)N(c3ccccc3)c3ccccc3)CC2)cc1	51*	52*	4	-3	0.5	0.5
CC(C)C1C(C#N)=C(N)Oc2n[nH]c(-c3cccs3)c21 (stereo not drawn)	49	31	-4	-3	0.5	0.7
SMILES	CYP2C19 inhib	CYP2C9 inhib	Mac1 fbg inh	Mac1 fbg enh	CYP2C19 act	CYP2C9 activ
Cc1cc(OCC(=O)Nn2cnnc2)c(C)cc1Br	99*	90*	-8	0	0	0.1
C1=C(c2ccccc2)Nc2nnnn2C1c1cccs1 (stereo not drawn)	29	28	-21	-3	0.7	0.7
Cc1ccc(-c2nnc(CSc3nnc(COc4ccccc4)n3-c3ccccc3)o2)cc1	92*	98*	7	-3	0.1	0
CC(=O)OCc1c(C(F)(F)F)nn(C)c1Sc1ccccc1	90*	16	/	/	0.1	0.8
O=[n+]1cc(-c2cccc3ccccc23)n([O-])c2c1CCC2	-9	2	-22	-3	1.1	1
O=C(CSc1nnc(-c2ccco2)n1-c1ccccc1)N1CCOCC1	-7	-14	-24	0	1.1	1.1
CC(C)OC(=O)CN1C(=O)C(C)(C)Oc2ccc(C(=O)NC(C)(C)C)cc21	36	73*	-14	2	0.6	0.3
CC(C)(C)C(=O)NNC(=O)CCCOc1ccc(Cl)cc1Cl	23	-27	/	/	0.8	1.3
c1ccc(C(c2ccccc2)c2nc(-c3cccnc3)no2)cc1	86*	96*	7	1	0.1	0
CCOc1ccc2nc(NC(=O)CN3CCC(n4nnc5cc(F)ccc54)CC3)sc2c1	80*	86*	57	1	0.2	0.1
COc1ccc(/C=C2\SC(=O)N(CCNC(=O)C3CC(=O)N(c4ccccc4)C3)C2=O)cc1 (stereo not drawn)	16	59*	2	0	0.8	0.4
COCCCn1c(SCC(=O)N2CC(=O)Nc3ccccc32)nnc1-c1ccoc1C	5	14	0	28	1	0.9
CC(C(=O)Nc1cccc([N+](=O)[O-])c1)N1CCN(C/C=C/c2ccccc2)CC1 (stereo not drawn)	/	/	24	-1	/	/
Cc1cc(C)nc(SC2CCOC2=O)n1 (stereo not drawn)	-7	-23	-5	-2	1.1	1.2
CCCn1c(CN2CCN(c3cccc(Cl)c3)CC2)nc2c1c(=O)n(C)c(=O)n2C	25	42	91*	-8	0.8	0.6
Cc1ccc(-c2nn(CC(=O)NC(C)c3ccccc3)c(=O)c3ccccc23)cc1 (stereo not drawn)	22	38	/	/	0.8	0.6
O=C(CC(NC(=O)c1ccccc1)c1ccccc1)Nc1cccc2ccccc12 (stereo not drawn)	/	/	-8	38	/	/
COc1cccc(CSc2nnc(-c3ccc(F)cc3)o2)c1	17	-21	-11	-2	0.8	1.2
C/C(=C\C(=O)N1CCc2ccccc21)C(=O)O	-5	10	0	-1	1.1	0.9
CCS(=O)(=O)N1CCC(C(=O)Nc2cccc(C(C)=O)c2)CC1	70*	12	-8	0	0.3	0.9
COC(=O)c1ccccc1OCCOc1ccccc1C(=O)OC	62*	47	/	/	0.4	0.5
COc1ccccc1N1CCN(CC(O)COc2ccc3c(c2)CCC3)CC1 (stereo not drawn)	4	-34	-3	2	1	1.3

Source: PubChem (Sanford-Burnham Center for Chemical Genomics)
